The panel holds about 83,000 compounds, 20% with a hit somewhere; the sample as a whole holds those more often.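 Compound tested at a single concentration for 48 hours in 96-well plates; a percent growth value below 10 was scored as active.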 A number with no mark means an inactive call. Calls of active or inactive are those of the source.
How the values were obtained:
Assay in all cases: NCI-60 one-dose screen, 48 h (100 = growth as untreated, 0 = no growth, -100 = all killed)
K-562 leukemia = conditions: 10 µM unless noted
MALME-3M melanoma = conditions: 10 µM unless noted
MDA-MB-231 breast = conditions: 10 µM unless noted
RXF 393 renal = conditions: 10 µM unless noted
SF-268 CNS = conditions: 10 µM unless noted
SF-295 CNS = conditions: 10 µM unless noted
SF-539 CNS = conditions: 10 µM unless noted
UACC-257 melanoma = conditions: 10 µM unless noted
M14 melanoma = conditions: 10 µM unless noted
HCT-15 colon = conditions: 10 µM unless noted
HT29 colon = conditions: 10 µM unless noted
SNB-75 CNS = conditions: 10 µM unless noted
SNB-19 CNS = conditions: 10 µM unless noted
U251 CNS = conditions: 10 µM unless noted
PC-3 prostate = conditions: 10 µM unless noted
UACC-62 melanoma = conditions: 10 µM unless noted
LOX IMVI melanoma = conditions: 10 µM unless noted
SK-MEL-28 melanoma = conditions: 10 µM
SK-MEL-2 melanoma = conditions: 10 µM unless noted
SK-MEL-5 melanoma = conditions: 10 µM unless noted

| SMILES | growth (K-562 leukemia) | growth (MALME-3M melanoma) | growth (MDA-MB-231 breast) | growth (RXF 393 renal) | growth (SF-268 CNS) | growth (SF-295 CNS) | growth (SF-539 CNS) | growth (UACC-257 melanoma) | growth (M14 melanoma) | growth (HCT-15 colon) | growth (HT29 colon) | growth (SNB-75 CNS) | growth (SNB-19 CNS) [%] | growth (U251 CNS) | growth (PC-3 prostate) | growth (UACC-62 melanoma) | growth (LOX IMVI melanoma) | growth (SK-MEL-28 melanoma) | growth (SK-MEL-2 melanoma) | growth (SK-MEL-5 melanoma) |
| --- | --- | --- | --- | --- | --- | --- | --- | --- | --- | --- | --- | --- | --- | --- | --- | --- | --- | --- | --- | --- |
| O=c1oc2ccc(Br)cc2c(=O)n1-c1ccc(I)cc1F | 5.48% (active) | -28.3% (active) | -19.1% (active) | -1.04% (active) | 6.16% (active) | -61.3% (active) | 1.29% (active) | -16.3% (active) | -9.72% (active) | 1.62% (active) | 40.1% | -20.8% (active) | 18.4 | 0.947% (active) | -0.134% (active) | -19.7% (active) | 6% (active) | -2% (active) | -32.6% (active) | – |
| Oc1ccc(-c2nc(-c3ccc4oc5ccc(-c6[nH]c(-c7ccc(O)cc7)nc6-c6ccccc6)cc5c4c3)c(-c3ccccc3)[nH]2)cc1 | 22.7% | 43.1% | 59.5% | 84.9% | 63.5% | 15.6% | 79.4% | 34.5% | 65.5% | 78.8% | 34.6% | 39.2% | 63.5 | 58.2% | 52.1% | 49.9% | – | – | 93.7% | 70.8% |
| COc1ccc(N)c(-c2cc3c(c4c2[nH]c2ccc(OC)cc24)CCCC3)c1 | 76.8% | 108% | 77.6% | 87.1% | 73.8% | 88.8% | 98% | 67.9% | 78.5% | 58.6% | 76.1% | 70.9% | 88.5 | 74.3% | 52.9% | 69.5% | – | 97.7% | 95.4% | 94.7% |
| O=c1oc2ccc(F)cc2c(=O)n1-c1ccc(F)cc1F | 15.7% | -6.02% (active) | 51.1% | 33.5% | 15% | 37.9% | 18.5% | 17.5% | 29% | 23.3% | 97.1% | 2.33% (active) | 38.1 | 13.6% | 16.1% | 3.17% (active) | 14.2% | 23% | -11.8% (active) | – |
| Nc1ccc(-c2nn3c(CCC(=O)c4nc5ncccc5[nH]4)nnc3s2)c(O)c1 | 105% | 93% | 71.2% | 84.9% | 73.5% | 97.1% | 89.1% | 101% | 96.5% | 95.8% | 103% | 70.3% | 88.2 | 103% | 82.8% | 92.9% | 85.2% | 105% | 100% | – |
| O=c1oc2ccc(Cl)cc2c(=O)n1-c1cc(C(F)(F)F)cc(C(F)(F)F)c1 | 8.63% (active) | -33.8% (active) | -21.9% (active) | -5.99% (active) | 3.66% (active) | -65.1% (active) | -5.73% (active) | -14.7% (active) | -22.5% (active) | -5.03% (active) | 1.92% (active) | -36.2% (active) | 13.5 | -15.2% (active) | 11.9% | -34.7% (active) | -15.5% (active) | -18.9% (active) | -34.2% (active) | – |
| O=C(CCc1nnc2sc(COc3ccccc3)nn12)c1nc2ncccc2[nH]1 | 107% | 91.4% | 91.8% | 98.4% | 96% | 103% | 100% | 98.9% | 95.6% | 100% | 106% | 79.8% | 100 | 101% | 96.5% | 91.8% | 91.8% | 107% | 102% | – |
| Cc1ccc(NC2=CC(=O)C(=O)c3ccccc32)c(C)c1 | 61.3% | 62.5% | 49.5% | 85.5% | 63.2% | 34.6% | 48.8% | 23.1% | -15.5% (active) | 13.3% | 48.4% | 35.2% | 28.1 | 33.3% | 35.4% | – | -23.2% (active) | – | 76.6% | -97.3% (active) |
| CN(C)c1ccc(/C=C/c2ccnc3c(O)cccc23)cc1 | 5.89% (active) | -2.62% (active) | 36.5% | 36.1% | 12.5% | -8% (active) | 2.91% (active) | -15.5% (active) | -22.5% (active) | 26.7% | 98.6% | 28.5% | 26.4 | 12% | 32% | – | 13.1% | 29.1% | 11.8% | 8.23% (active) |
| O=c1oc2ccc(Br)cc2c(=O)n1-c1ccc(Cl)cc1F | 6% (active) | -30.6% (active) | -22.6% (active) | 4.25% (active) | 8.43% (active) | -58.4% (active) | 4.14% (active) | -10.6% (active) | -11.9% (active) | 0.07% (active) | 20.2% | -26.9% (active) | 17.7 | 3.56% (active) | -7.82% (active) | -28.5% (active) | 8.91% (active) | -0.768% (active) | -19.6% (active) | – |
| O=c1c2cc(F)cc(Cl)c2sc2c(Cl)nc3ccccc3c12 | 110% | 88.9% | 84% | 100% | 98.5% | 101% | 97% | 114% | 99.5% | 103% | 101% | 84.6% | 96.5 | 105% | 98.9% | 92.2% | 80.9% | 108% | 108% | – |
| COc1cc(C2C3=C(COC3=O)N(CCO)c3cc4c(cc32)CCC4)cc(OC)c1O (stereo not given) | 14.7% | 54.7% | 18% | -35.8% (active) | 43.6% | -2.29% (active) | -22.6% (active) | 36.2% | 1.16% (active) | 17.9% | 0.722% (active) | 3.02% (active) | 31.2 | 15.3% | 31.7% | – | 28.2% | – | 89% | 11.8% |
| O=C(Nc1ccc(I)cc1F)c1cc(Cl)ccc1O | 8.14% (active) | -28.9% (active) | -17.6% (active) | 1.47% (active) | 5.87% (active) | -62.8% (active) | 2.65% (active) | -18.1% (active) | -22% (active) | 2.58% (active) | 33.5% | -24.3% (active) | 18.6 | 0.895% (active) | 3.02% (active) | -18.8% (active) | 0.0612% (active) | -4.2% (active) | -30.8% (active) | – |
| Fc1cccc(COc2ccc(Nc3ncnc4onc(-c5ccccc5)c34)cc2)c1 | 12.1% | 41% | 13.8% | -26.6% (active) | 29.2% | 2.77% (active) | -42.4% (active) | 54.8% | -23% (active) | 20.2% | 3.86% (active) | -34.9% (active) | 21 | 22.5% | 18.4% | – | 23.1% | 55.2% | 35.9% | 19.2% |
| O=c1c(-c2nc3ccccc3[nH]2)cc2ccccc2n1Cc1cn(Cc2ccc(F)cc2)nn1 | 17.7% | 12.8% | 4.33% (active) | -25.5% (active) | 29.4% | 1.67% (active) | -55.9% (active) | 49.9% | -20.7% (active) | 16.9% | 2.52% (active) | -19.2% (active) | 21.8 | 14.2% | 22% | – | 12.8% | – | 36% | 6.69% (active) |
| CCOC(=O)c1cnc2c(C)cccc2c1Nc1ccc(C(C)=O)cc1 | -21.5% (active) | -81% (active) | 11.2% | -54.5% (active) | 43.5% | -82.2% (active) | -44.9% (active) | -58.4% (active) | -67.6% (active) | 0.0229% (active) | -67.4% (active) | 32.4% | 40.6 | -81.3% (active) | 12.4% | – | -88.5% (active) | -93% (active) | -76.2% (active) | -91.8% (active) |

— PubChem BioAssay (NCI)
